Reference: ChEMBL document CHEMBL3988442, “University of Dundee, Small-Polar-MMV Screening Library” (2021)

Key:
[1] = target: T1, Aspartate--tRNA(Asp/Asn) ligase (Mycobacterium tuberculosis (strain ATCC 25618 / H37Rv)) (UniProt P9WFW3); experiment: Assay for Asp RNA synthetase-1 from Mycobacterium tuberculosis; assay type: functional; design: scale not given: direction of the effect not stated beside the values; conditions: 30 µM; note: in the data most compounds retested in dose-response had high values
T1 sequence (whole entry): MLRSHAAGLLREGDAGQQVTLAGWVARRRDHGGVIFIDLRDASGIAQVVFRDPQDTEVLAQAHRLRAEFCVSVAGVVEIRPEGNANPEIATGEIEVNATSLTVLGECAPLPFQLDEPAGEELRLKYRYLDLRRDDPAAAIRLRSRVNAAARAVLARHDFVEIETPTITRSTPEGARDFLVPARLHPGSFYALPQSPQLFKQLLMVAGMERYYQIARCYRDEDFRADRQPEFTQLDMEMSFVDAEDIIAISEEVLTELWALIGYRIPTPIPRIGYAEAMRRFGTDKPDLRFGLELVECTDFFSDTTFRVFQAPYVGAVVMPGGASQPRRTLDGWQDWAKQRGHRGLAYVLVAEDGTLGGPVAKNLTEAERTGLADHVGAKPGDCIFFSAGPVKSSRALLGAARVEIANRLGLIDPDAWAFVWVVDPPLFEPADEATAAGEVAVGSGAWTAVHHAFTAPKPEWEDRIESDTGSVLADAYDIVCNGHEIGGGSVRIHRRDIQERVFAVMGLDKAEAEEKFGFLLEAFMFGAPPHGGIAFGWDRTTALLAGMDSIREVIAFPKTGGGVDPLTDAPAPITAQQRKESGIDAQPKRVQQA

[2] = target: Shiga toxin 2 (Escherichia coli O157:H7) (UniProt P09385+P09386); experiment: E. coli 0.157:H7 Shiga Toxin SOP - stx2 screening assay; assay type: functional; design: scale not given: direction of the effect not stated beside the values; conditions: 30 µM

SMILES | Percent Effect [1] [%] | Percent Effect [2] [%]
CCC1CN(CCNC(C)=O)CCN1CCOC (centres undefined) | 15 | 16.5
COc1ccc(CN(C)C(=O)CCc2c(C)nc(C)[nH]c2=O)cc1OC | -5.24 | -6.32
Cc1ccc(-c2nc(CN3CCOC(Cn4cccn4)C3)cs2)o1 (centres undefined) | -1.71 | -9.02
Cn1cccc1C(=O)N1CCCC2(CCCN2Cc2cccnc2)C1 (centres undefined) | 7.03 | 19.4
CCC1CN(CC(=O)Nc2sccc2C#N)CCO1 (centres undefined) | -2.46 | 32.6
c1ncc(Nc2nccc(C3CCCCN3CC3CCCCC3)n2)cn1 (centres undefined) | 0.28 | -0.91
CC1CN(Cc2nccn2C)CCN1c1ccc2nncn2n1 (centres undefined) | -6.07 | -28.7
N#Cc1cccc(N2CC3(CCN(C(=O)c4cccnc4)C3)CC2=O)c1 (centres undefined) | 2.09 | -13.7
Cc1ccc(C2CSCCN2C(=O)c2ccsc2)o1 (centres undefined) | 3.37 | 16.4
Cc1noc(-c2ccc(N3CCCC(C(=O)N4CCSCC4)C3)nc2)n1 (centres undefined) | -3.39 | 10.1
O=C(Nc1cccc(Cl)c1)c1nn(C2CCS(=O)(=O)C2)c2c1CCCC2 (centres undefined) | 6.98 | 5.07
CCO[C@@H]1CCN(C(=O)c2ccc[nH]2)[C@@H]1Cc1cnn(C)c1 | -1.78 | 5.04
CC(=O)N1CCCn2nc(CNS(=O)(=O)N3CCCCCC3)cc2C1 | -7.71 | -4.22
CCn1nnc2c1C(COC)CN(C(=O)COc1ccccc1)C2 (centres undefined) | -1.42 | -31.2
O=C(NCc1ccccc1)N1CCC2(CC(=O)N(c3ccsc3)C2)C1 (centres undefined) | -2.24 | -10.6
Cc1nc(C)n(CC2CCCCN2CCS(C)(=O)=O)n1 (centres undefined) | -3.09 | -15.8
Cc1ccc(-c2nnc(SCC(=O)O)n2-c2ccc(C)cc2)cc1 | 0.544 | -4.96
CC(C)N(C)C(=O)C1=NOC2(CCN(C(=O)c3ccncc3)C2)C1 (centres undefined) | -1.05 | -7.21
CC(Cn1cccn1)NC(=O)NCCc1ccc(Cl)s1 (centres undefined) | 4.37 | -19.2
c1cnn(CC2CN(CCc3ccncc3)CCO2)c1 (centres undefined) | 2.1 | 17.1
Cn1cnc2c1CCN(CCCOc1ccc(C#N)cc1)C2 | -4.46 | -24.8
CCn1nccc1CNC(=O)NC1CCCCC1 | 11.6 | -68.7
CN(Cc1nnc(C2CC2)n1C)C1CCN(Cc2ccccc2F)C1 (centres undefined) | -3.49 | -40.3
CCS(=O)(=O)N(C)C(=O)c1cc(C)n(-c2cccc(OC)c2)c1C | -6.83 | -4.96

SMILES | Percent Effect [1] [%] | Percent Effect [2] [%]
N#Cc1cccc(S(=O)(=O)NC(=O)COc2ccc3c(c2)CCC3)c1 | -0.478 | 8.82
CN(C)CC1CN(c2ccc(C#N)cn2)CCO1 (centres undefined) | 0.899 | 22.4
O=C(C[C@@H]1COC[C@H]2CN(Cc3ccncc3)C[C@@H]12)N1CCOCC1 | -4.65 | -32
c1ccc2oc(CCCN3CCOC(Cn4cccn4)C3)nc2c1 (centres undefined) | 0.605 | -3.52
O=C(NC1COC2(CCN(Cc3ccccn3)CC2)C1)c1ccccn1 (centres undefined) | -7.74 | -29.1
COc1ccc(CCN2CCC(N3CCN(C)C3=O)CC2)cc1 | -1.97 | 0.371
NC(=O)CN1CCCN(C(=O)c2ccn(-c3cccc(F)c3)n2)CC1 | 5.51 | -6.78
CN(C)CCN1CCO[C@@H]2CN(C(=O)c3cccs3)CC[C@@H]2C1 | 0.229 | 4.93
Cc1ccc(CCN2CCC(N(C)Cc3noc(C4CC4)n3)C2)cc1 (centres undefined) | -2.9 | -69.9
COc1ccc(CNC2CCCN(Cc3noc(C)n3)C2)cc1F (centres undefined) | 1.37 | 6.55
COc1ccc(C)cc1CN1CCCC1Cn1nc(C)nc1C (centres undefined) | -7.82 | -25.1
O=C(NCCN1CCCCC1)c1nc2ccccc2c(=O)[nH]1 | -1.02 | -53.5
Cc1ccc2c(n1)N(C)CCN(C(=O)NC1CC1)C2 | 7.86 | -7.89
CC1CCCN(CCNC(=O)c2ccn(-c3ccccc3)n2)C1 (centres undefined) | 5.86 | -20.3
O=C(NCCNc1ncccn1)C1CCN(c2ncccn2)CC1 | -0.874 | 5.72
Cn1cnc(S(=O)(=O)N2CCN(Cc3ccco3)CC2)c1Cl | -2.54 | 13.8
COCCNC(=O)[C@H]1CN(c2nnc(C)s2)C[C@H]2OCC[C@@H]12 | -1.22 | -23.9
O=C(CCc1ccsc1)NCC1CCN(c2ccccc2)C1 (centres undefined) | 0.529 | -12.3
CN(C)c1ncnc2c1CCN(CC1CCOC1)CC2 (centres undefined) | -1.82 | -26.9
Cn1ccnc1N1CCN(C(=O)Cc2ccc(F)cc2)CC1 | 3.25 | -73
CN(Cc1ccc2c(c1)OCCO2)C(=O)Cn1cccnc1=O | -2.54 | -20.6
Cc1nc(C2(NCC(=O)NCCc3cccs3)CCCC2)no1 | -3.06 | 8.44
COCCOc1cccc(C(=O)N2CCCC(n3ccnc3C)C2)c1 (centres undefined) | -2.52 | -16
